Compounds with a hit are over-represented: about 1.2% of the library has one in this group of screens.
C-LANA FP = inhibitors of KSHV LANA C-terminal domain DNA binding; hit rate 0.078% among 340,000; MBP-C-LANA/FAM-LBS DNA binding, fluorescence polarization; inhibition, % at 9 µM; AID 504423;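 active = highest replicate inhibition at or above 60% at 9 µM, even if other replicates fall short; inactive = all replicates below 60% inhibition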;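 also: 0% = neutral control wells and 100% = 4 µM acridine orange control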
BCLXL inh = Bcl-xL (human) inhibition | GST-Bcl-xL / FITC-Bim BH3 peptide fluorescence polarization | inhibition, % at 10.9 µM | hit rate 0.7% among 320,000 | AID 2129;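 active = inhibition above the mean of all tested compounds plus 3 SD, cutoff set per campaign, cut at about 30% in these data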;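 also: 0% = DMSO wells and 100% = unlabeled Bim-BH3 peptide competitor; inhibitors lower millipolarization by displacing the labeled peptide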
E coli Lon inh = inhibits E. coli Lon protease; inhibition, % at 7.94 µM; hit rate 0.42% among 360,000; purified E. coli Lon protease, fluorescence polarization; P0A9M0; in the data active = inhibition above about 13%, passing the limit was not always enough;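 also: 0% = enzyme with probe and DMSO and 100% = no enzyme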
GLD-1 RNA inh = GLD-1-TGE RNA interaction inhibition (C. elegans) | Q17339 | purified GLD-1 + fluorescein TGE RNA, fluorescence polarization | inhibition, % at 5.96 µM | hit rate 0.44% among 320,000 | AID 2280;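 active = percent inhibition above a per-plate cutoff, the plate mean of test compounds plus 3 SD, cut at about 30% in these data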;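 also: 0% = DMSO wells with GLD-1 and probe and 100% = wells lacking GLD-1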
MEX-5 binding = C. elegans MEX-5 TCR-2 RNA binding activity; Q9XUB2; MEX-5/FITC-TCR2 RNA binding, fluorescence polarization; hits give low values; activity score (negative = inhibition of binding), % at 10 µM; hit rate 0.38% among 300,000;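 active = inhibition past about -25% in most replicates, and total fluorescence under double the plate's negative control median, limit read from the data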;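 also: 0% = DMSO and -100% = 5 µM competing unlabeled TCR2 RNA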
Target sequence (Q9XUB2 whole entry, looked up): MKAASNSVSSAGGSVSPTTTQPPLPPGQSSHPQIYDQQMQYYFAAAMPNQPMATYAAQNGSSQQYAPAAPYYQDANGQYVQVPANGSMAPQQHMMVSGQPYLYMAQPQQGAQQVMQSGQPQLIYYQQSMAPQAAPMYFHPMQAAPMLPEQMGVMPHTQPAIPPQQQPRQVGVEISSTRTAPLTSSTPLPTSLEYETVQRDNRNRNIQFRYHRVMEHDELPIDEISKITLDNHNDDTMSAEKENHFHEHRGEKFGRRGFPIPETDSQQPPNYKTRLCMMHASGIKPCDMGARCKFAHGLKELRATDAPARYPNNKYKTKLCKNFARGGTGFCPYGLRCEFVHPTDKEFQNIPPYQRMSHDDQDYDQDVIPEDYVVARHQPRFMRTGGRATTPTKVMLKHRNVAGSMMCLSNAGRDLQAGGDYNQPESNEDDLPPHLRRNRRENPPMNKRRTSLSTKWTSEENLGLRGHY
Keap1-Nrf2 PPI = disrupts human Keap1 binding to Nrf2 peptide. Q14145. Keap1 Kelch-Nrf2 peptide fluorescence polarization, 1536-well. inhibition, % at 9.4 µM. hit rate 0.15% among 340,000. AID 504523; in the data active = inhibition above about 12%;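 also: human Keap1 Kelch domain with fluorescein labeled Nrf2 9mer peptide probe; 0% = neutral control wells and 100% = peptide positive control; higher means more block of Keap1 binding to Nrf2 peptide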
GLD1 RNA confirm = confirmation of C. elegans GLD-1 TGE RNA binding inhibitors; shares compounds with GLD-1 RNA inh; GLD-1/FL-TGE RNA fluorescence polarization, biochemical; inhibition, % at 5.96 µM; hit rate 10% among 550;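 active = average inhibition across triplicates above the hit cutoff set in the primary screen, cut at about 32% in these data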;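 also: 0% = GLD-1 with RNA probe and DMSO and 100% = wells lacking GLD-1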
Keap1 Kelch bind = binds and thermally shifts human Keap1 Kelch domain. shares compounds with Keap1-Nrf2 PPI. Keap1 Kelch thermal shift, delta Tm; hits give high values. max delta Tm, degrees C. hit rate 8% among 400; in the data active = max delta Tm above about 0.48 degrees C
Dye-only ctr = counter-screen for Keap1 thermal shift hits: dye-only artifacts; Sypro Orange dye-only thermal melt, no protein, delta Tm; top dose 26 µM; 140 tested, under 10 active; delta Tm, degrees C (concentration not given with the values); shares compounds with Keap1-Nrf2 PPI;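 active = at highest dose tested, delta Tm positive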
eLon confirm = E. coli Lon inhibition confirmation. inhibition, % at 7.94 µM. purified E. coli Lon, fluorescence polarization. hit rate 31% among 1,400. shares compounds with E coli Lon inh. AID 602230; in the data active = inhibition above about 16%;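 also: 0% = enzyme with probe and DMSO and 100% = no enzyme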
Numbers without * were called inactive; ? = inconclusive; · = no result shown; + = active, no number; ! = not active in a repeat.

SMILES | C-LANA FP | BCLXL inh | E coli Lon inh | GLD-1 RNA inh | MEX-5 binding | Keap1-Nrf2 PPI | GLD1 RNA confirm | eLon confirm | others
O=C1C2CC=C(Cl)CC2C(=O)N1CCc1ccccc1 (stereo not given) | 7 | 33* | 25* | 43* | -34* | -3 | 21 | 48*
Oc1ccc(Nc2nc(-c3ccccc3O)nc3ccccc23)cc1 | 1 | · | 2 | · | -2 | -1 | · | ·
O=C1NC(=S)/C(=C\c2ccc(-c3ccccc3Cl)o2)S1 | 15 | 58* | 48* | 60* | -42* | 2 | 29 | 20*
CCC1OC2(C)OC(=N)C1(C#N)C(C#N)(C#N)C2c1ccccc1 (stereo not given) | 63* | 60* | -21 | 44* | -9 | 31* | -1 | · | Keap1 Kelch bind=-0.08;Dye-only ctr=-22
CN1Cc2c(N)cccc2C(c2ccccc2)C1 (stereo not given) | 8 | 79* | 55*! | 39* | -6 | 3 | 13 | 75*
Cc1ccc(OCC(=O)Nc2ccc3c(c2)C(=O)N(CCC(=O)O)C3=O)cc1 | 0 | 2 | -6 | 0 | 0 | 2 | · | ·
CCCCC1=CC2=C(c3ccco3)C(=O)C(C)(OC(=O)c3ccc(OC)cc3)C(=O)C2=CN1C1CC1 (stereo not given) | 0 | 41* | 56* | 32* | -59* | -3 | 12 | 8
COc1ccc(CN(C)C(=O)c2cc(S(=O)(=O)Nc3ccccc3F)ccc2C)c(OC)c1 | 0 | -13 | 5 | 0 | 0 | ? | · | ·
COc1ccc(N2C(=O)c3ccccc3C2O)cc1 (stereo not given) | 4 | 4 | -9 | 9 | 3 | 1 | · | ·
CC1CC=C(O)C12OCC(C)(C)CO2 (stereo not given) | -1 | · | -3 | · | · | 0 | · | ·
CCn1c(CSc2nccn2C)nc2cc(C(=O)O)ccc21 | 7 | 57* | 32* | 45* | -19 | -2 | 40* | -7
CCCCC1=CC2=C(c3ccco3)C(=O)C(C)(OC(=O)c3ccc(OC)cc3)C(=O)C2=CN1C(CO)CO (stereo not given) | 0 | 25 | 31* | 34* | -23 | 3 | 15 | 5
C/C(N)=C(/C#N)C(=O)CSc1nc2ccccc2[nH]1 | 2 | 1 | 2 | -4 | -1 | -5 | · | ·
Cc1cc(C)nc(SCc2ccc(C(=O)N/N=C3\CCCC(=O)C3)cc2)n1 | 3 | 8 | 23* | 43* | -1 | -3 | -9 | -10
COc1ccc(S(=O)(=O)NC2CC2)cc1-n1cnnn1 | 0 | 4 | -5 | -2 | 2 | -1 | · | ·
CN(CC(=O)Nc1ccccc1C(F)(F)F)Cc1c(O)ccc2ccccc12 | 0 | 8 | 10 | 5 | -3 | 0 | · | ·
COc1ccc(C2N3CC4(C)CN2CC(C)(C3)C4O)cc1OC (stereo not given) | 0 | 2 | 1 | 4 | 0 | -1 | · | ·
N#Cc1c(N)sc(=S)c2c1CCCCC2 | 11 | 87* | 20* | 56* | -26* | 3 | 24 | -49
Cc1ccc2c3c(cccc13)-c1ccccc1C2=O | 3 | 37* | 40* | 43* | -10 | -6 | 39* | 20*
Cc1ccccc1NN=Nc1nc2c([nH]1)c(=O)n(C)c(=O)n2C | 4 | 11 | 10 | 7 | · | -3 | · | ·
CCN(CC(=O)NCc1ccc(F)cc1)CC(=O)Nc1cc(S(=O)(=O)N(C)C)ccc1C | 3 | -10 | -3 | -1 | · | -1 | · | ·
Cc1ccc(C)c(-n2c3nc(=O)[nH]c(=O)c-3cc3cc([N+](=O)[O-])ccc32)c1 | 8 | 76* | 60* | 59* | · | 6 | 27 | 3
CCOC(=O)c1c2c3c(cccc3n(C)c1=O)C(=O)c1ccccc1-2 | 2 | 55* | 144* | 32* | ? | 7 | 16 | 65*
CCN(CC(=O)Nc1ccc2c(c1)OCCO2)C(=O)c1ccc(C)c(S(=O)(=O)N2CCOCC2)c1 | 0 | 2 | -5 | 9 | 2 | -2 | · | ·
